Compound activity deposited in PubChem by National Center for Advancing Translational Sciences (NCATS).
IMPase cell inh: qHTS Assay for Identifying the Cell-Membrane Permeable IMPase Inhibitors | 120,000 tested, under 10 active | inhibition (IP1 accumulation), % at 46.1 µM | CHO-M1 cells, IP1 accumulation, HTRF TR-FRET ratio; active = well fitted curve in the direction sought with a large enough effect in the signal ratio, not every such curve was filed as active; inconclusive = small, poorly fitted or top-dose-only effect, or a change in a side signal; inactive = no such curve, though single readings can be large or run the other way; the % refers to the signal ratio;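 note: cells stimulated with carbachol in lithium chloride buffer; plate controls were DMSO basal wells for no effect and reference inhibitor wells for full effect; higher means more IMPase inhibition seen as more IP1 and lower FRET ratio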
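CHO-M1, 2000 cells/well, cultured 16–30 h; cpd up to 46 uM; carbachol (50 uM solution, stimulation buffer w/ 50 mM LiCl, pH 7.4), 30 min 37C; IP-One TR-FRET, 10 min RT; Ex 320/Em 665, 620; Hill-fit AC50.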
HPGD block: qHTS Assay for Inhibitors of HPGD (15-Hydroxyprostaglandin Dehydrogenase); purified HPGD, NADH fluorescence kinetic, PGE2 substrate; 15-hydroxyprostaglandin dehydrogenase [NAD(+)] (Homo sapiens), P15428; 4.3% of 150,000 active; Potency, µM, without a hit: at the highest dose activity change, negative = inhibition, actives largely listed as inhibitors; active = well fitted inhibition curve with a large enough effect, not every such curve was filed as active; inconclusive = small, poorly fitted or top-dose-only effect, or another doubt; inactive = no such curve, though single readings can be large or run the other way; note: potency is the fitted concentration of half-maximal effect
Target sequence (P15428 whole entry, looked up): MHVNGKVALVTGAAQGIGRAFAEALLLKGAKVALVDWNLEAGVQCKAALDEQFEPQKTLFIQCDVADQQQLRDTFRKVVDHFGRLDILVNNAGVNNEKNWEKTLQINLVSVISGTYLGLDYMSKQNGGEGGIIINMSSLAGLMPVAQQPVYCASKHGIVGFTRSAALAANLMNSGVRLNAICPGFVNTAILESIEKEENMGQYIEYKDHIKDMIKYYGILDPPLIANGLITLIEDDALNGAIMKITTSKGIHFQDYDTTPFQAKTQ
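NADH formation kinetics: reaction with 30 uM PGE2 and 1 mM NAD+ (final), 20 nM enzyme, Tris-HCl pH 8 with Tween 20, after 15 min compound preincubation at room temperature. Fluorescence change, last versus first of five reads.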
IMPase Li inh: qHTS Assay for Identifying the Cell-Membrane Permeable IMPase Inhibitors: Potentiation with Lithium; 0.35% of 210,000 active; AID 1457, 2008; CHO-M1 cells, IP1 TR-FRET (IP-One), carbachol + lithium; Potency, µM (highest dose often 59.4 µM), without a hit: top-dose activity, negative = IMPase inhibition, hits mostly inhibitors;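 note: IP1 builds up when IMPase is blocked and the TR-FRET signal falls; potency is the fitted concentration of half-maximal effect; plate controls were basal vehicle for no effect and high inhibitor control for full effect; nearly all actives have a fitted effect of over 50% in size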
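Concentration–response in CHO-M1 cells, lithium-potentiated; 30 min at 37C. IP1 detected by competitive TR-FRET after 10 min lysis at RT. Hill-fitted AC50.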
12-hLO inh: qHTS Assay for Inhibitors of 12-hLO (12-human lipoxygenase) | purified 12-hLO, xylenol orange hydroperoxide absorbance | Polyunsaturated fatty acid lipoxygenase ALOX12 (Homo sapiens), P18054 | Potency, µM (highest dose often 57.1 µM), for inactives: at the top dose activity change, negative = inhibition, actives largely listed as inhibitors | 0.12% of 150,000 active; note: potency is the fitted concentration of half-maximal effect; nearly all actives have a fitted effect of over 55% in size
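Purified human 12hLO (150 nM), preincubated 15 min with compound, then 40 uM arachidonic acid for 30 min, room temperature, Hepes pH 7.0 with 0.01% Triton X-100. Hydroperoxide detected by ferrous iron/xylenol orange; 573/405 nm absorbance ratio gives reaction progress.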
PNC inhibitor: High Content Assay for Compounds that inhibit the Assembly of the Perinucleolar Compartment. activity change (PNC), negative = inhibition, % at 10 µM. 3.1% of 140,000 active. PC3M PTB-GFP, PNC prevalence imaging, 16 h; active compounds read low;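 active = readout at or below -70, meaning at least 70% loss of cells showing the perinucleolar compartment, a nuclear body marking cancer cells; inconclusive = readout between -30 and a set limit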;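 note: plate controls were DMSO wells for no effect and camptothecin positive control wells for full effect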
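Compounds are pinned in duplicate onto adhered PC3M cells stably expressing GFP-tagged PTB and incubated 16 h at 37 C. Cells are then fixed, nuclei stained with Hoechst, and PNC-positive cells counted.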
ALDH1A1 block: qHTS Assay for Inhibitors of Aldehyde Dehydrogenase 1 (ALDH1A1); 7.3% of 220,000 active; AID 1030, 2008; Potency, µM (series often up to 75.3 µM), for the others: top-dose activity, negative = inhibition, usual class: inhibitors; Purified ALDH1A1, NADH fluorescence, propionaldehyde substrate; Aldehyde dehydrogenase 1A1 (Homo sapiens), P00352; active = well fitted inhibition curve with a large enough effect, not every such curve was filed as active; inconclusive = small, poorly fitted or top-dose-only effect, or another doubt; inactive = no such curve, though single readings can be large or run the other way;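 note: potency is the fitted concentration of half-maximal effect; plate controls were no enzyme wells and a reference inhibitor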
Target sequence (P00352 whole entry, looked up): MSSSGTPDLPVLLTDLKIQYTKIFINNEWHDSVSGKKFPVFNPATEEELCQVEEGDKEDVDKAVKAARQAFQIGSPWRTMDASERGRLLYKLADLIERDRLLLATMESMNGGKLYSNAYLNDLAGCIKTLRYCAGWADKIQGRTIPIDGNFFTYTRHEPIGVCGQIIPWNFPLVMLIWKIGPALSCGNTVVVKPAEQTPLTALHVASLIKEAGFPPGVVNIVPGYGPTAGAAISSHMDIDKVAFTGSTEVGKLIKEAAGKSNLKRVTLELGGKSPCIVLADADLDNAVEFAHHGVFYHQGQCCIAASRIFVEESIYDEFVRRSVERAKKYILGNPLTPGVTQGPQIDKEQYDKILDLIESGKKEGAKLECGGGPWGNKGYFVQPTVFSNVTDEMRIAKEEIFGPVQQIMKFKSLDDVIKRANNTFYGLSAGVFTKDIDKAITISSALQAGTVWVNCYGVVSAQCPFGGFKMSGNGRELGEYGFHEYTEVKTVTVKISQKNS
The depositor's hits bear a star; ? = inconclusive; nt = not tested or not shown; [ ] = another dose, or the depositor's remark. Sampled rows, rich in hits. Any-hit rate of the full collection: about 11%. Unless noted, calls come from the whole dose curve; as a rule, active = well fitted curve in the direction sought with a large enough effect; inconclusive = small, poorly fitted or top-dose-only effect, or another doubt; inactive = no such curve, though single readings can be large; an effect the other way counts as inactive or inconclusive. Unless noted, % is set by controls: 0 for no effect and ±100 for the full control effect.

SMILES | IMPase cell inh | HPGD block | IMPase Li inh | 12-hLO inh | PNC inhibitor | ALDH1A1 block
C=CCOC(=O)C1=C(C)NC(=O)NC1/C=C/c1ccccc1 (centres undefined) | -4 | -4% | -24%[38.3 µM] | 0% | -13 | -1%
COc1ccc(CN=C2NN=C(c3cccc(OC)c3)CS2)cc1 | nt | nt | -2% | nt | nt | 8.9µM*
O=C(Cc1cccs1)N1CCN(c2ccc([N+](=O)[O-])cc2)CC1 | nt | nt | 7% | nt | nt | 25µM*
CCCCc1nc2c(c3c1C[C@H](C)OC3)CN(C(=O)NCc1ccco1)CC2 | nt | -6% | 6% | 2%[11.4 µM] | nt | 5%[13.5 µM]
Cc1c(Cl)cccc1N=Cc1ccc([N+](=O)[O-])s1 | -2 | -7% | -1%[38.3 µM] | -2% | ? | ?
O=c1[nH]c(NCc2ccccc2)nc2c1CCCC2 | -3 | 13µM* | 5% | 7% | -23 | -4%
CCn1ccc2cc(OC)ccc2c1=S | ? | -15% | 11µM* | -11% | 17 | -3%
O=C(CN1CCN(CCO)CC1)Nc1ccccc1 | 7 | -13% | 0% | -2% | -100* | ?
Cc1cc2ccccc2nc1SCC(=O)Nc1nc(-c2ccccc2)cs1 | 8 | -9% | -5%[38.3 µM] | 15% | ? | 7.9µM*
CCN(CC)C(C)CN1c2ccccc2Sc2ccccc21 (centres undefined) | nt | ? | 31% | 13µM* | nt | ?
N#CC1=C(N)NC(SCC(=O)Nc2ccc(Br)cc2)=C(C#N)C12CCCCC2 | -2 | -11% | 2%[38.3 µM] | -18% | 28 | 28µM*
CCN(CC)c1ccc(NC(=O)CN2CCN(c3nc(C)cc(C)n3)CC2)cc1 | 20 | ? | 62%[38.3 µM] | 0% | -5 | 7.9µM*
CCN(CC)C(=O)c1sc(NC(=O)c2ccc(C)c([N+](=O)[O-])c2)c(C#N)c1C | 4 | 28µM* | 6%[38.3 µM] | 0% | ? | -1%
COc1cc(NC(=O)c2cccc(Cl)c2Cl)ccc1NC(=O)c1cc2ccccc2o1 | 20 | nt | nt | nt | nt | nt
CCOC(=O)/C(C#N)=C1/C=Cc2ccccc2N1CC | 3 | -17% | -12%[38.3 µM] | -19% | -99* | -8%
COC(=O)CSc1nnc([C@H](Cc2ccccc2)NC(=O)OC(C)(C)C)o1 | 2 | -5% | 10%[38.3 µM] | -5% | 68 | -5%
COc1ccccc1N(C)S(=O)(=O)c1ccc(C(=O)OCC(=O)N(C)c2ccccc2)cc1 | nt | nt | 18% | nt | nt | 32µM*
O=C1c2ccccc2C(O)N1Cc1ccc2c(c1)OCO2 (centres undefined) | 6 | 16µM* | -4%[38.3 µM] | -1% | 23 | 4%
Cn1nnc(NC(=S)NC(=O)Cc2ccccc2)n1 | nt | nt | -3% | nt | nt | ?
CCC[C@@H]1C[C@@]1(CCC)C(NC(=O)c1cccs1)c1ccc(Cl)cc1 (some centres undefined) | nt | -9% | 6% | 0% | nt | 9%
Cc1cc2nc(N=C(N)N)nc(C)c2cc1C | nt | nt | 24% | nt | nt | 5%
O=C(CCl)N=c1sccn1Cc1ccc(Cl)cc1Cl | nt | nt | 6% | nt | nt | 28µM*
CCOC(=O)c1cnc2c(ccc3ccccc32)c1Nc1cccc(C(F)(F)F)c1 | -13 | nt | nt | nt | nt | nt
COC(=O)c1cccc(Oc2nc3c(c(=O)n(C)c(=O)n3C)n2C(C)C)c1 | -10 | -7% | ? | 5% | -97* | 0%
CC1Cc2ccccc2N1C(=O)CNc1ccccc1N1CCCCC1 (centres undefined) | nt | nt | 6% | nt | nt | 13µM*
SMILES | IMPase cell inh | HPGD block | IMPase Li inh | 12-hLO inh | PNC inhibitor | ALDH1A1 block
Cc1ccc(CNC(=O)CSc2nc3ccsc3c(=O)n2Cc2ccccn2)cc1 | nt | nt | 6% | nt | nt | ?
CCC1CN2CCC1CC2[C@@H](NC(=S)Nc1cc(C(F)(F)F)cc(C(F)(F)F)c1)c1cccc2ccc(OC)cc12 (some centres undefined) | nt | -9% | -1% | nt | nt | 0%
Cc1ccc(S(=O)(=O)NCC2CCC(C(=O)NCc3ccc4c(c3)OCO4)CC2)cc1 (centres undefined) | -3 | -11% | 21%[38.3 µM] | -3% | 1 | 7.1µM*
COc1ccc(-n2c(SCC(=O)N3CCCCC3C)nnc2-c2cccnc2)cc1 (centres undefined) | 1 | 20µM* | 12% | 1% | 2 | 10µM*
COc1cccc(N=C2SC(CC(=O)Nc3ccccc3)C(=O)N2Cc2ccccn2)c1 (centres undefined) | nt | nt | 8% | nt | nt | 8.9µM*
CCC(C)Sc1nc2c(c(=O)[nH]c(=O)n2C)n1CC(O)COc1ccccc1C (centres undefined) | 3 | 40µM* | 5% | -7% | -28 | 14µM*
O=C(O)c1ccccc1-c1ccccc1C(=O)NCc1cccc(C(F)(F)F)c1 | nt | nt | -3% | nt | nt | 6%
Cc1ccc2nc(-c3ccc(N)cc3)sc2c1S(=O)(=O)O | nt | ? | ? | -1% | nt | ?
COc1cccc2oc(-c3ccccc3)cc(=O)c12 | 3 | ? | 17% | 0% | nt | ?
Fc1cccc(NC(=S)NCc2ccccn2)c1 | nt | ? | -6% | -5% | -91* | ?
O=C1c2sc3nc4c(c(=O)n3c2C(=O)N1c1ccccc1)CCC4 | 7 | nt | nt | -8% | ? | ?
N#CCCCS(=O)(=O)c1nc2ccccc2s1 | nt | -21% | 3% | nt | nt | -6%
COC(=O)CSc1nnc(CNC(=O)c2cccs2)n1-c1cc(OC)ccc1OC | ? | nt | nt | -4% | 1 | 20µM*
CCCC(=O)Nc1ccc(OCC(=O)OC)cc1 | 2 | -4% | 18%[38.3 µM] | 0% | 32 | 2%
S=C(Nc1cccc(Cl)c1)N1CCN(Cc2ccccc2)CC1 | nt | -12% | 4% | -2% | -80* | -9%
O=C(/C=C/c1ccco1)NCC1CCCO1 (centres undefined) | -8 | ? | -2%[38.3 µM] | -10% | -11 | 22µM*
CCC(C)CCCCC(=O)NC(CCN)C(=O)NC(C(=O)NC(CCN)C(=O)NC1CCNC(=O)C(C(C)O)NC(=O)C(CCN)NC(=O)C(CCN)NC(=O)C(CC(C)C)NC(=O)C(Cc2ccccc2)NC(=O)C(CCN)NC1=O)C(C)O (centres undefined) | nt | -2% | 3% | ? | nt | 10%
Cc1ccc(C)c(O)c1 | nt | -3% | -11% | -2% | nt | 7%
Cc1cc(C(=O)NCCC2=CCCCC2)c(C)o1 | -10 | ? | 14%[38.3 µM] | 2% | -81* | 11µM*
